Laboratory results taken from PubChem BioAssay (NCATS).
Records with an inconclusive call do not appear. A call without a number means that no potency is given here. The source made the active and inactive calls. Calls follow the shape of the dose curve; as a rule, active = well fitted inhibition curve with a large enough effect; inconclusive = small, poorly fitted or top-dose-only effect; inactive = flat fitted curve, though single readings scatter.

Each molecule was assayed on AA1029 (assay: qHTS profiling for inhibitors of Plasmodium falciparum proliferation (AID 504749; also: nearly all actives have a fitted effect of over 60% in size)). Conditions: P. falciparum in erythrocytes, SYBR Green DNA, 72 h; series mostly up to 28.7 µM.
Summary of the method: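 Infected RBCs, 0.3% parasitemia/2.5% Hct final; cpd 72 h, 37 C, 5% CO2; lysis buffer with saponin/triton/SYBR Green I, o/n RT dark; FI 485/535; norm. to artemisinin (0.29 uM) and DMSO.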

SMILES	Potency
O=C(O)COC(=O)Cc1ccccc1Nc1c(Cl)cccc1Cl	inactive
Cc1cccc(C)c1NC(=O)CC12CCCN1CCC2	inactive
COc1ccc2cc(CCC(C)=O)ccc2c1	inactive
Cc1ccsc1C(=CCCN1CCC[C@@H](C(=O)O)C1)c1sccc1C	inactive
COC(=O)c1ccc(O)cc1	inactive
COc1ccc(O)cc1	inactive
c1ccc2[nH]ccc2c1	inactive
COc1ccc(NS(=O)(=O)c2ccc(N)cc2)nn1	inactive
CCN(CC)C(=O)c1cccc(C)c1	inactive
FC(F)(F)C(Cl)Br (centres undefined)	inactive
CN(C(=O)c1c(O)c2ccccc2n(C)c1=O)c1ccccc1	inactive
CC(=O)OCC(COC(C)=O)OC(C)=O	inactive
OC[C@@H](O)[C@@H](O)[C@H](O)[C@H](O)CO	inactive
O=C(CCBr)N1CCN(C(=O)CCBr)CC1	inactive
CC(=O)Nc1ccc(C(=O)O)cc1	inactive
C=CCNC(N)=S	inactive
O[C@@H]1CO[C@H]2[C@@H]1OC[C@@H]2O	inactive
CC(C)c1cc2c(cc1S(=O)(=O)O)[C@@]1(C)CCC[C@@](C)(C(=O)O)[C@@H]1CC2	inactive
Cc1onc(-c2ccccc2)c1-c1ccc(S(N)(=O)=O)cc1	inactive
CC(C)CCCC(C)CCCC(C)CCCCC(C)CCCC(C)CCCC(C)C (centres undefined)	inactive
CCCCCCCC(=O)OCC(O)CO (centres undefined)	inactive
CCCNC(C)(C)COC(=O)c1ccccc1	inactive
Cc1cccc(Nc2ccccc2C(=O)O)c1C	inactive
CN1CCCN=C1COC(=O)C(O)(c1ccccc1)C1CCCCC1 (centres undefined)	inactive
